Only a selection was taken, and hits are over-represented in it overall.
CHX counter: affects cycloheximide protein synthesis inhibition readout, counter-screen | cell reporter, cycloheximide protein synthesis inhibition counterscreen | max response, % | 12% of 300,000 active | AID 2314; in the data active = max response mostly above about 13%, no sharp cut-off; inactive = mostly below about 14%; also: read at 38.3 µM for the half of the compounds with a filed dose; 0% is about no effect
Lassa entry inh: inhibitors of Lassa virus binding or cell entry; Lassa virus pseudotype entry inhibition, cell reporter; Potency, µM (series often up to 37.9 µM), for inactives: top-dose activity change, negative = inhibition, actives largely listed as inhibitors; 1.2% of 300,000 active; AID 540256; calls by dose curve; tested in HEK293 cells; also: potency is read from the fitted curve at half-maximal effect; % is scaled to controls: 0 for no effect and ±100 for the full control effect; nearly all actives have a fitted effect of over 50% in size
Shiga inhibitor: blocks Shiga toxin action in Vero cells; Vero cells, Shiga toxin protein synthesis inhibition reporter; inhibition, % at 38.7 µM; 9.2% of 290,000 active; in the data active = inhibition mostly above about 28%, no sharp cut-off; inactive = mostly below about 43%; also: 0% is about no effect
AMA1 RON2 block: inhibitors of Plasmodium falciparum AMA1-RON2 interaction; AlphaScreen AMA1-biotinylated RON2 peptide binding; Potency, µM (series often up to 58.2 µM), for inactives: top-dose activity change, negative = inhibition, hits mostly inhibitors; 0.2% of 360,000 active; AID 720542; active = well fitted inhibition curve with a large enough effect; inconclusive = small, poorly fitted or top-dose-only effect; inactive = no such curve, though single readings can be large or run the other way;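 also: potency is read from the fitted curve at half-maximal effect; 0% = vehicle wells and -100% = peptide control; nearly all actives have a fitted effect of over 45% in size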
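AMA1 (3D7) with his tag at 25 nM final met compounds first, then biotinylated RON2 peptide at 25 nM; detection used donor plus acceptor beads, 10 µg/mL apiece, read by AlphaScreen after 30 min at room temperature.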
MARV entry inh: Marburg virus entry inhibition. Marburg virus pseudotyped entry inhibition, cell reporter. Potency, µM (top dose mostly 37.8 µM), without a hit: top-dose activity change, negative = inhibition, usual class: inhibitors. 1.8% of 300,000 active; calls by dose curve; tested in HEK293 cells; also: potency is read from the fitted curve at half-maximal effect; % is scaled to controls: 0 for no effect and ±100 for the full control effect
* hit, by the source's call; ? = inconclusive; . = no result shown; + = active, no number; ! = not active in a repeat; [ ] = dose if it differs, or a comment.

SMILES	CHX counter	Lassa entry inh	Shiga inhibitor	AMA1 RON2 block	MARV entry inh
O=c1nc2c(O)cccn2c2c1c(=O)[nH]c1ccccc12	1	2%	-8	18%	-10%
CCC(=O)Nc1ccc(Cl)c(-c2nc3ncccc3o2)c1	-1	-14%	.	16%	12%
Cc1nn(C(C)(C)C)c(OC(=O)c2ccc3c(c2)OCO3)c1S(=O)(=O)c1ccccc1	37*	8.9µM*	45	0%	?
COc1cc(/C=C(\C#N)C(=O)Nc2cccc3ncccc23)ccc1O	-2	.	-10	.	.
CCN1CCN(c2ccc(NC(=O)c3ccccc3F)cc2Cl)CC1	19*	-10%	115*	0%	?
C=C(Cl)COc1ccc2c(C)cc(=O)oc2c1	23*	2%	+	4%	8%
CC1=C(C(=O)O)CC(S(=O)(=O)O)C1(C)C (centres undefined)	.	8%	.	16%	9%
CCn1c2ccccc2c2nnc(SCCN3CCOCC3)nc21	-1	.	.	24%	.
CCOC(=O)Cc1csc(NC(=O)c2ccoc2C)n1	29*	9%	84*	9%	15%
Cc1cccc(N2CCN(S(=O)(=O)c3ccc(-c4ccc(=O)[nH]n4)o3)CC2)c1C	-1	.	-1	17%	.
Cc1sc2nc(CSC(C)C(=O)Nc3cc(S(C)(=O)=O)ccc3Cl)[nH]c(=O)c2c1C (centres undefined)	.	16%	.	2%	4%[46.1 µM]
O=C(CN1C(=O)C2CC=CCC2C1=O)N1CCN(c2ccc([N+](=O)[O-])cc2)CC1 (centres undefined)	3	-13%	18	-1%	?
Cc1nc(NC(=O)CSc2nnc(-c3ccccc3)c(-c3ccccc3)n2)c(Cl)cc1Cl	-2	-17%	-11	-25%	11%
CCc1ccc(CN(Cc2cccnc2)C(=O)/C=C/c2ccc(OC)cc2)cc1	25*	6%	34*	-7%	?
CC(=O)Oc1c(/C=C(\C#N)C(N)=O)[nH]c2ccccc12	22	16µM*	11	8%	?
CCCCCCSc1ccc([C@H]2N[C@@](Cc3ccccc3)(C(=O)OC)[C@H]3C(=O)N(C)C(=O)[C@@H]23)cc1OC	.	.	.	0%	.
Clc1ccc(-c2cn3c(n2)CCC3)cc1	28*	?	73	-5%	?
Nc1nonc1C(=O)N/N=C/c1cccc([N+](=O)[O-])c1	27*	?	+	21%	6%
C=CCOc1ccc(/C=C2\SC(=S)N(NS(=O)(=O)c3ccc(C)cc3)C2=O)cc1	-7	27%[46.1 µM]	-1	-7%	?
COc1ccc(NC(=O)CN2CCc3ccccc3C2)c(OC)c1	13*	?	-1	4%	3%[46.1 µM]
COc1ccc(O)c(-c2cc(-c3cccc(Br)c3)n[nH]2)c1	32*	?	29*	0%	?
O=C(NCCc1c[nH]c2ccccc12)c1cnc2sccn2c1=O	34*	.	84*	0%	.
CN(CCC(=O)Nc1ccc2c(c1)OCO2)Cc1ccccc1	-1	11%	18	-9%	-10%
COc1cc(OC)cc(C(=O)Nc2cccc3nc(C)ccc23)c1	-2	?	1	1%	?
Cc1ccc(C(=O)N2CC(=O)NC(=O)C2)cc1	-1	1%[46.1 µM]	-7	1%	-15%[46.1 µM]
SMILES	CHX counter	Lassa entry inh	Shiga inhibitor	AMA1 RON2 block	MARV entry inh
CCC(c1ccc(O)c(O)c1)C(CC)c1ccc(O)c(O)c1 (centres undefined)	.	?	.	25µM*	?
COCCCNC(=S)N/N=C/c1ccc(O)cc1	0	.	15	107%	.
COc1ccc(C(=O)Sc2ccc(C)cc2)cc1OC	34*	-2%	77*	18%	7%
CCN(CC)S(=O)(=O)c1cccc(-c2nnc(SCCCC(=O)c3ccc(F)cc3)o2)c1	-2	?	13	12%	21µM*!
COc1ccc(CCNc2nc3c(-c4cccc(C)c4)nnn3c3ccccc23)cc1OC	.	10%[46.1 µM]	.	.	5%[46.1 µM]
COc1ccccc1CN(C)CC(=O)Nc1ccccc1-c1ccccc1	15*	11%	2	4%	?
O=C(c1ccc(COc2ccccc2Br)cc1)N1CCCCC1	34*	-5%	50*	0%	18%
O=C(/C=C/Nc1cccc([N+](=O)[O-])c1)c1ccco1	.	-17%	.	-11%	?
O=C(NCc1ccc(C(F)(F)F)cc1)c1cccc2c(-c3ccc(F)c(F)c3)coc12	.	.	.	13%	.
Cc1ccccc1NC(=O)/C(C#N)=C\c1cc(C)n(-c2ccc(C(=O)O)cc2)c1C	-2	.	13	-6%	.
CCOc1ccc(C(CC(=O)O)n2cnnn2)cc1 (centres undefined)	-2	-17%	28	15%	3%[46.1 µM]
Clc1ccccc1CN1CCN(/N=C/C=C\c2ccco2)CC1	16*	9%	69*	10µM*	?
Cc1nn(-c2ccccc2)c(Cl)c1/C=N/Nc1nncc(=O)[nH]1	12*	.	43	48%	.
Cc1ccc(NC(=O)NCCN2C(=O)C3C4C=CC(C4)C3C2=O)cc1 (centres undefined)	112*	.	134*	9%	2%
CCN(CC)CCn1c(NC(=O)c2ccc(Cl)cc2)nc2ccccc21	19*	?	20	29%	?
Cc1ccc(NC(=O)c2ccc(CNS(=O)(=O)c3cccc(C(F)(F)F)c3)cc2)cc1	-6	0%	-20	4%	23%
COc1nc(NCc2cccnc2)nc(NC2CCCCC2)n1	71*	14%	35*	-2%	-2%
O=C(Nc1ccc(C(F)(F)F)cc1)c1ccc2ncsc2c1	35*	.	156*	-5%	.
O=C(NCc1ccc(F)cc1)c1cc2ccccn2n1	24*	-1%	-40	14%	12%
CC(=O)Nc1ccc(N=Nc2ccccc2)cc1	49*	3%	65*	-19%	?
O=[N+]([O-])c1ccc(CSc2nc3ccccc3o2)cc1	36*	7%	121*	9%	?
CC(=O)NC(=S)Nc1sc2c(c1C#N)CCCCC2	30*	?	84*	9%	?
NCCCCN	.	-7%	.	.	8%
C[C@@H]1CN([C@@H](C)CO)C(=O)c2c(c3ccccc3n2C)-c2ccccc2CO[C@H]1CN(C)S(=O)(=O)c1ccc(C(F)(F)F)cc1	.	.	.	19%	.
Cc1noc(C)c1CCC(=O)N1CCCC(CCC(=O)NCc2ccc(F)c(F)c2)C1 (centres undefined)	19*	.	14	-23%	.
O=C1N/C(=C\c2nc3ccccc3s2)c2ccccc21	62*	.	76*	.	.
Cc1ccc(NC(=O)CCCc2c[nH]c3ccccc23)nc1	5	.	16	-16%	.
O=C(NCc1ccc2c(c1)OCO2)NC12CC3CC(CC(C3)C1)C2	11	?	-2	-6%	-18%
CCC1(O)C(=O)OCc2c1cc1n(c2=O)Cc2cc3cc(O)ccc3nc2-1 (centres undefined)	.	.	.	-1%	.
CCCCOc1ccc(CN2CCSCC2)cc1	29*	.	42*	?	.
